# Source: PubChem (Sanford-Burnham Center for Chemical Genomics)
# CYP2C19 act: increases human CYP2C19 enzyme activity. P33261. 96,000 tested, under 10 active. activation factor at 5 µM. AID 1025. recombinant CYP2C19, luciferin-H EGE luminescence; stronger effect = higher value; 0 = fully inhibited enzyme, 1 = untreated enzyme;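 active = activation factor of at least 2 at 5 µM in the primary screen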;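 also: 0 = wells with 2.5 mM tranylcypromine and 1 = vehicle-only wells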
# CYP2C9 inhib: human CYP2C9 inhibition | CYP2C9 Supersomes, luciferin-H conversion, luminescence | inhibition, % at 5 µM | actives 20% (n = 96,000) | AID 777;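 active = blocking of liver enzyme CYP2C9 beyond about 50% at 5 µM, limit read from the data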
# PLAP activator: human PLAP activation; purified PLAP enzyme, luminescent substrate read-out; stronger effect = higher value; activation fold at 20 µM; actives 1.2% (n = 96,000); in the data active = activation fold above about 2
# CYP2C9 act: CYP2C9 (human) activation; P11712; recombinant CYP2C9, luciferin-H conversion, luminescence; stronger effect = higher value; factor 1 = untreated enzyme, 0 = blocked; activation factor at 5 µM; actives 1.4% (n = 96,000);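 active = activation factor of 2 or more for CYP2C9 at a 5 µM dose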;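 also: 0 = sulfaphenazole-blocked wells and 1 = vehicle-only wells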
# CYP2C19 inh: blocks human cytochrome P450 2C19 | CYP2C19 Supersomes, luciferin-H EGE luminescence, 30 min | inhibition, % at 5 µM | actives 21% (n = 96,000) | AID 778 | P33261;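 active = CYP2C19 inhibition above a set limit at 5 µM in the primary screen, cut at about 50% in these data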;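 also: plate controls were negative control wells for no effect and 2.5 mM tranylcypromine positive control for full effect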
# An asterisk follows results filed as active. Most compounds without a hit are left out; they make up all but 31% or so of the library.
SMILES,CYP2C19 act,CYP2C9 inhib,PLAP activator,CYP2C9 act,CYP2C19 inh
COC(=O)c1scc(C)c1NC(=O)C1CCCCC1,1,3,1,1,1
Cc1nc2sc(C(c3cccs3)N3CCN(C(=O)c4ccco4)CC3)c(O)n2n1 (stereo not drawn),0.9,10,1.2,0.9,6
Cc1ccccc1OCC1Cc2c(nc(N)c(C#N)c2N)O1 (stereo not drawn),0.6,-4,1,1,42
NC(=O)c1sc2nc3c(c(-c4cccs4)c2c1N)CCCCC3,1.1,-8,1,1.1,-13
CC(=O)Nc1ccc(S(=O)(=O)Nc2ccc(N3CCOCC3)cc2)cc1,0.1,40,1,0.6,90*
O=S(=O)(Nc1ccc(O)c(CN2CCCCC2)c1)c1ccccc1,0.6,24,1.2,0.8,40
Cc1cc(C)cc(NC(=O)CSc2nc3ccncc3[nH]2)c1,0.4,76*,2.2*,0.2,63*
O=C(NC(Cc1ccc2c(c1)OCO2)C(=O)N1CCCC1C(=O)O)c1ccccc1 (stereo not drawn),1,3,1.3,1,-1
O=C(Nc1ccccc1-c1nnc(SCc2ccc(Cl)cc2)o1)c1ccccc1,1,70*,1,0.3,-3
COC(=O)CNC(=O)Cc1c(F)cccc1Cl,1.1,-7,0.9,1.1,-11
c1coc(CNc2c3c(nc4ncnn24)CCC3)c1,1.1,88*,0.9,0.1,-7
COc1ccccc1NS(=O)(=O)c1cccs1,0.2,-117,1,2.2*,81*
O=C(CCCN1CCC(c2ccccc2)C1)c1ccc2c(c1)OCCO2 (stereo not drawn),0.3,19,1.5,0.8,72*
CCOc1ccc(OCC)c(S(=O)(=O)NCc2ccc3c(c2)OCO3)c1,0,92*,1.1,0.1,100*
CC(=O)Nc1ccc(S(=O)(=O)NCCSCc2ccco2)cc1,0.4,66*,1.2,0.3,60*
CC(C)=CCSc1nnc(CCNC(=O)OC(C)(C)C)o1,0.3,36,1.7,0.6,66*
CCCCc1c(O)nc(SCCN(C)C)n(-c2ccccc2)c1=O,1,7,1.1,0.9,-1
Cc1ccc2cc(CN(Cc3ccco3)S(=O)(=O)c3c(C)ccc4nsnc34)c(=O)[nH]c2c1,0.5,89*,1.6,0.1,54*
COc1ccc(N2CCN(Cc3cc(=O)oc4cc(-c5ccccc5)c(O)cc34)CC2)cc1,0.9,14,1,0.9,12
Cc1c(NC(=O)CSc2nc3ccc(Cl)cc3[nH]2)c(=O)n(-c2ccccc2)n1C,1,24,2*,0.8,3
Cc1cc(C(=O)N/N=C/c2ccccc2Br)no1,1.1,-27,1.2,1.3,-12
O=S(=O)(NCc1cccnc1)c1cccs1,0.7,8,0.9,0.9,29
COC(=O)c1ccccc1OCC(=O)N1CCN(c2ccc(F)cc2)CC1,0.5,2,1,1,48
Cc1ccc(/C([O-])=C(/C(=S)NCc2ccco2)[n+]2ccccc2)cc1,0.8,25,1.2,0.7,24
CSc1cccc(NC(=O)CN(c2cc(C)ccc2C)S(C)(=O)=O)c1,0.2,56*,1.2,0.4,85*
SMILES,CYP2C19 act,CYP2C9 inhib,PLAP activator,CYP2C9 act,CYP2C19 inh
COc1ccc(-c2nnc(SCC(=O)N3CCOCC3)o2)cc1OC,0.7,30,1.1,0.7,35
Cc1ccc(S(=O)(=O)NCCCCCC(N)=O)cc1,0.7,11,0.9,0.9,32
O=C(CSc1nc2ccccc2c(=O)n1Cc1ccco1)N1CCCCCC1,0.4,95*,1.1,0.1,58*
COc1cccc(NC(=O)CSc2nc3c(c(=O)n2C)SC(C)C3)c1 (stereo not drawn),0.1,75*,0.9,0.2,93*
C#CCOC(=O)Nc1ccc(=O)n(Cc2c(Cl)cccc2Cl)c1,0.5,69*,1,0.3,54*
Clc1cccc(Cl)c1CO/N=C/c1c(-c2ccccc2)nc2n1CCS2,1,73*,1.1,0.3,4
Clc1ccc(-c2nnnn2-c2ccc(Cl)c(Cl)c2)cc1Cl,0,53*,0.4,0.5,96*
CC(=O)NC(Cc1cc(C)ccc1C)C(=O)N1CCN(C(=O)Nc2ccc(C(C)=O)cc2)CC1 (stereo not drawn),0.9,-1,1.5,1,13
CCOc1cc(N2CCOCC2)c(OCC)cc1NC(=O)c1cc(-c2ccco2)nc2ccccc12,0.7,27,1.8,0.7,32
Cc1ccccc1-n1c(=O)c2ccccc2n2nnnc12,0.4,-8,0.9,1.1,58*
CCCC(=O)Nc1nnc(Sc2ccc(N(C)C)cc2)s1,0.1,-56,0.8,1.6,94*
